From PubChem
SARS PLpro yeast – qHTS of Yeast-based Assay for SARS-CoV PLP. S. cerevisiae expressing SARS-CoV PLpro, growth rescue. Potency, µM (titrated, usually from 32.9 µM), without a hit: at the top dose activity, positive = growth rescue, usual class: activators. actives 0.19% (n = 330,000). AID 485353, 2010; further: potency means the concentration at half of the fitted maximal effect; 0% is about no effect; nearly all actives have a fitted effect of over 55% in size
NS1 inh – qHTS Assay for Inhibitors of Influenza NS1 Protein Function; Potency, µM (titrated, usually from 46.1 µM), inactives show at the top dose activity, positive = more growth; actives 0.4% (n = 270,000); AID 2326, 2010; further: potency means the concentration at half of the fitted maximal effect; actives are rising curves; nearly all actives have a fitted effect of over 50% in size
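S. cerevisiae expressing influenza A NS1, grown in glucose, washed, then diluted 1:100 into pH 6.0 -URA galactose medium with 23 nl compound. Growth recovery read as OD600; NS1-free strain serves as control.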
Shiga inhibitor – A qHTS for Small Molecule Inhibitors of Shiga Toxin | Vero cells, Shiga toxin protein synthesis inhibition reporter | inhibition, % at 38.7 µM | actives 9.2% (n = 290,000) | AID 2315, 2010; in the data active means inhibition mostly above about 28%, no sharp cut-off; inactive means mostly below about 43%; further: 0% is about no effect
CHX counter – Cycloheximide Counterscreen for Small Molecule Inhibitors of Shiga Toxin | cell reporter, cycloheximide protein synthesis inhibition counterscreen | max response, % | actives 12% (n = 300,000); in the data active means max response mostly above about 13%, no sharp cut-off; inactive means mostly below about 14%; further: read at 38.3 µM for the half of the compounds with a filed dose; 0% is about no effect
* hit, by the source's call; ? = inconclusive; / = no result shown; ! = repeats disagree. The list is not random: actives were taken first. Their share in the collection is about 12%. Unless noted, the call rests on the fitted dose curve.

SMILES | SARS PLpro yeast | NS1 inh | Shiga inhibitor | CHX counter
Cn1ncc2c(Nc3ccc(Cl)cc3)ncnc21 | -5% | -16% | 16 | 32*
Cc1cc(C)c2c(C)c(C(=O)NCc3ccncc3)oc2c1 | -19% | -7% | -2 | -2
COc1ccc(OC)c(/C=N/c2c(-c3ccc(O)c(OC)c3)nc3ccccn23)c1 | -2% | / | 30 | 14
O=C(Nc1nnc(-c2ccccc2F)s1)C1CCCO1 (stereo not given) | -22% | -2% | 64* | 39*
CC(=O)c1ccc(NC(=O)c2cc3nc4c(c(C(F)(F)F)n3n2)CCCC4)cc1 | 1% | 2% | 60* | 38*
O=C(CN1C(=O)C2C3C=CC(C3)C2C1=O)Nc1ccc2c(c1)OCCO2 (stereo not given) | -7% | 6% | 60* | 17
CC1(C)CC(=O)C=C(Nc2ccccc2N)C1 | 1% | 2% | -7 | -3
CCCCCOc1ccc(C2C(C(=O)c3ccc(C)o3)=C(O)C(=O)N2c2cc(C)on2)cc1 (stereo not given) | -1% | 8% | 10 | 15
COc1cc(Cl)cc(/C=C/c2ccc3ccccc3n2)c1OC(C)=O | 6% | -3% | 97* | 84*
O=C(NCc1nc2ccccc2[nH]1)C1=C[C@H](C2CCCCC2)C[C@H](OCc2ccc(CO)cc2)O1 | -2% | 0% | -6 | 5
CCOC(=O)c1sc(=NC(=O)c2ccc(OC)c(OC)c2)n(C)c1C | 1% | 9% | 86* | 37
O=C(N/N=C\c1ccc[nH]1)c1cncc(Br)c1 | -1% | 4% | -2 | 1
NNC(=O)CSCc1nc(-c2ccc(Cl)cc2)cs1 | -1% | 5% | 30 | 10
Cc1ccc(C(=O)Nc2ccc(S(=O)(=O)NC3=NCCCCC3)cc2)cc1S(=O)(=O)N1CCOCC1 | 6% | / | / | /
Nc1nnc(-c2ccccc2[N+](=O)[O-])o1 | 4% | / | -9 | -2
COc1ccc(-c2nnc(N)s2)cc1 | -2% | -7% | 39 | 37*
CC(C)c1nc2ccccn2c1NC1CCCCC1 | 2% | -8% | -8 | -2
CCOc1ccc(C(=O)NCC2CCCO2)cc1 (stereo not given) | 1% | ? | 117* | 38*
CC1CCC(=C(C#N)C(=O)Nc2cccc(Cl)c2)CC1 (stereo not given) | 0% | -11% | 19 | 24*
CCC(=O)Nc1c(-c2ccccc2Cl)c(=O)c2ccccc2n1C | 3% | 7% | -4 | -3
CCCCNC(=S)NNC(=O)c1csc(CC)c1 | 0% | 5% | 34* | 9
Oc1c(Br)cc(Br)cc1C=Nc1ccc2c(c1)OCO2 | -22% | 4% | 23 | 1
O=C(c1cccc(-c2ccccc2)c1)N1CC[C@@H](N2CCC(O)CC2)[C@H](O)C1 | ? | -3% | 14 | 3
CC(C)(C)c1ccc(C(=O)C2CCCN(Cc3ccon3)C2)cc1 (stereo not given) | 1% | -2% | 33* | 22*
CCCC(C)NC(=S)Nc1cc(C)cc(C)c1 (stereo not given) | -4% | -67% | -11 | -3
SMILES | SARS PLpro yeast | NS1 inh | Shiga inhibitor | CHX counter
O=C(O)CSc1nc2ccccc2s1 | 0% | 1% | 6 | 8
O=C(NNC(=O)C1C2CCCCC21)c1coc(=O)c(Br)c1 (stereo not given) | 1% | 9% | 57* | 51*
O=C(CCCn1c(=O)[nH]c2ccccc2c1=O)NC1CCCCCC1 | 2% | 3% | 13 | 13
O=C(N=C1c2ccccc2CN1c1cccc(Cl)c1)c1cccnc1 | -23% | 0% | 26* | 34*
Cc1n[nH]c(=O)nc1N/N=C/c1ccc(O)c([N+](=O)[O-])c1 | 6% | 2% | -3 | 14
COc1ccc(NC(=S)Nc2cnc3ccccc3c2)c(OC)c1 | 0% | 2% | -4 | 15
CCN(CC)CCOC(=O)c1ccc(N/C=C(/C#N)c2nc(-c3ccc4c(c3)OCO4)cs2)cc1 | 3% | 19% | 25 | 31*
O=c1[nH]c(SCc2ccc(F)cc2Cl)nc2ccccc12 | -2% | 2% | 15 | -2
O=C(/C=C/c1cccs1)Nc1sc2c(c1C(=O)O)CCCC2 | -11% | -31% | 30 | 25
CN1CCN(NC(=O)Nc2cccc(F)c2)CC1 | -9% | -12% | 50 | 11*
COc1cc(SC)ccc1C(=O)Nc1ccc(Br)cn1 | -1% | -7% | 76* | 31*
Cc1ccc(-n2c(C)cc(C(=O)CN3CCCCC3)c2C)cc1 | -11% | 5% | 87* | 40*
CCC(=O)N1CCC2(CC1)Oc1ccc(F)cc1C(=O)C21CC(c2ccccc2)=NO1 (stereo not given) | -1% | -3% | -5 | -5
O=C(/C=C/c1ccco1)Nc1ccc(CN2CCOCC2)cc1 | 0% | 1% | 46* | 41*
Cc1cc(C)cc(C(=O)Nc2nnc(SCC(=O)N3CCCc4ccccc43)s2)c1 | 5% | 4% | -4 | 2
COc1ccccc1CNC(=O)C1CCC(=O)N(CCCN2CCCC2=O)C1 (stereo not given) | -2% | 0% | -6 | -3
Oc1c(Br)cc(Br)cc1C=Nc1ccc2c(c1)OCCO2 | -2% | / | 50* | 32*
CCN(c1cccc(C)c1)S(=O)(=O)c1cc2c3c(c1)CCC(=O)N3CCC2 | 0% | / | / | /
CC(=O)c1sc(NCc2ccc(C)cc2)nc1C | -2% | -16% | 103* | 43*
CC1CCCCN1C(=O)/C(=C\c1ccccc1)c1ccccc1 (stereo not given) | -6% | -4% | -9 | 1
Cc1ccc(C(=O)Nc2ccc(NC(=O)c3ccco3)c(C)c2)cc1 | 2% | -3% | 49* | 31*
CCCCOc1ccc(C2(C)CC(=O)NC2=O)cc1 (stereo not given) | 6% | ? | 78 | 22*
O=C(Nc1ccc(-c2cn3c(n2)SCC3)cc1)c1ccc2ccccc2n1 | -3% | / | 48* | 50*
CCOC(=O)Cc1csc(NC(=O)CC)n1 | -3% | 14% | 19 | 2
COc1ccccc1NC(=O)c1ccc2nc(C)sc2c1 | 3% | -20% | 83* | 46*
SMILES | SARS PLpro yeast | NS1 inh | Shiga inhibitor | CHX counter
Cc1ccc(CNC(=O)CSc2ccc(-c3cccs3)nn2)cc1 | 19% | 1% | -6 | 0
CCN=c1scc(C)n1/N=C/c1cc(Br)c(O)c(Br)c1 | -3% | / | 32* | 20
CC(=O)Oc1ccc(C(=O)[C@H]2[C@H]3C(=O)N(c4ccc(C)cc4)C(=O)[C@H]3[C@@H]3C=CC=NN32)cc1 | -8% | ? | 46* | 24*
COc1ccc(Cl)cc1C(=O)Nc1ccc(NC(C)=O)cc1 | -1% | -1% | -2 | 3
CC(C)NC(=O)N(O)C1N(Cc2ccc3c(c2)OCO3)C(=S)SC1(C)C (stereo not given) | 5% | 3% | -22 | 9
CCOc1ccc(OCC)c(NC(=O)CCS(=O)(=O)c2ccc(Br)s2)c1 | 1% | -16% | 33 | 15*
Cc1ccc(/C=C2\Sc3ccccc3C2=O)s1 | 2% | -6% | 34* | 14*
CN(C)/C=C/C(=O)c1cnc(-c2ccc(Cl)cc2)s1 | -10% | / | 97* | 51*
Cc1ccc(Cn2ccnc2C(=O)Nc2ccccc2)cc1 | -3% | / | 87* | 27*
